Data published in PubChem BioAssay AID1159580 (chemical genetic matrix, 2015).
The whole screen tested about 5,500 compounds, of which about 2,000 (36%) were called active. Inconclusive results (about 18%) are left out. Rule as the data show it: active = normalized growth mostly below about 0.91 (no sharp cut-off); inconclusive = no clear call, values can overlap the other calls; inactive = mostly above about 0.92. This is one part of the list.

Assay: chemical genetic growth profiling, strain panel (AID 1159580);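 also: tested at 20 µM; growth read once vehicle control cultures reached saturation at 30 °C; 1 = growth at the plate median or of vehicle wells; lower values mean less growth of the strain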
Conditions: S. cerevisiae deletion strains, growth OD

Measured: normalized growth

COc1ccc(C2CC(c3ccc(C)cc3C)=NN2C(C)=O)cc1 (stereo unspecified)
inactive: locus YAR019C, strain CDC15, stronger effect = lower value 0.997 | locus YBL105C, strain PKC1, stronger effect = lower value 0.993 | locus YBR135W, strain CKS1, stronger effect = lower value 0.984 | locus YBR136W, strain MEC1, stronger effect = lower value 0.981 | locus YBR160W, strain CDC28, stronger effect = lower value 0.995 | locus YDL017W, strain CDC7, stronger effect = lower value 0.992 | locus YDL028C, strain MPS1, stronger effect = lower value 0.984 | locus YDL101C, strain DUN1, stronger effect = lower value 0.987 | locus YDL108W, strain KIN28, stronger effect = lower value 0.977 | locus YDL132W, strain cdc53, stronger effect = lower value 0.994 | locus YDL214C, strain PRR2, stronger effect = lower value 0.872 | locus YDR052C, strain DBF4, stronger effect = lower value 0.999 | locus YDR054C, strain cdc34, stronger effect = lower value 0.983 | locus YDR226W, strain ADK1, stronger effect = lower value 0.985 | locus YDR477W, strain SNF1, stronger effect = lower value 0.919 | locus YER123W, strain YCK3, stronger effect = lower value 0.85 | locus YER133W, strain GLC7, stronger effect = lower value 0.911 | locus YFL009W, strain cdc4, stronger effect = lower value 0.984 | locus YFL029C, strain CAK1, stronger effect = lower value 0.994 | locus YFR003C, strain YPI1, stronger effect = lower value 0.988 | locus YFR019W, strain FAB1, stronger effect = lower value 0.937 | locus YFR028C, strain CDC14, stronger effect = lower value 0.981 | locus YGR040W, strain KSS1, stronger effect = lower value 0.89 | locus YGR052W, strain FMP48, stronger effect = lower value 0.971 | locus YGR092W, strain DBF2, stronger effect = lower value 0.909 | locus YHR030C, strain SLT2, stronger effect = lower value 1.04 | locus YHR079C, strain IRE1, stronger effect = lower value 0.971 | locus YHR082C, strain KSP1, stronger effect = lower value 0.984 | locus YHR205W, strain SCH9, stronger effect = lower value 0.931 | locus YIL147C, strain SLN1, stronger effect = lower value 0.978 | locus YJL095W, strain BCK1, stronger effect = lower value 0.967 | locus YJL128C, strain PBS2, stronger effect = lower value 0.907 | locus YJL157C, strain FAR1, stronger effect = lower value 0.889 | locus YJR016C, strain ILV3, stronger effect = lower value 0.994 | locus YJR066W, strain TOR1 (second series), stronger effect = lower value 0.881 | locus YJR066W, strain TOR1, stronger effect = lower value 0.978 | locus YKL048C, strain ELM1, stronger effect = lower value 0.955 | locus YKL067W, strain YNK1, stronger effect = lower value 0.908 | locus YKL101W, strain HSL1, stronger effect = lower value 0.905 | locus YKL193C, strain SDS22, stronger effect = lower value 0.989 | locus YKL203C, strain TOR2, stronger effect = lower value 0.981 | locus YLR113W, strain HOG1, stronger effect = lower value 0.868 | locus YLR133W, strain CKI1, stronger effect = lower value 0.93 | locus YLR403W, strain SFP1, stronger effect = lower value 0.916 | locus YML070W, strain DAK1, stronger effect = lower value 0.888 | locus YMR001C, strain CDC5, stronger effect = lower value 0.998 | locus YMR205C, strain PFK2 (second series), stronger effect = lower value 0.913 | locus YMR277W, strain FCP1, stronger effect = lower value 0.986 | locus YNL006W, strain LST8, stronger effect = lower value 0.998 | locus YNL020C, strain ARK1, stronger effect = lower value 0.914 | locus YNL161W, strain CBK1, stronger effect = lower value 0.997 | locus YNL183C, strain NPR1, stronger effect = lower value 0.995 | locus YNL207W, strain RIO2, stronger effect = lower value 0.991 | locus YNL222W, strain SSU72, stronger effect = lower value 0.991 | locus YNL307C, strain MCK1 (second series), stronger effect = lower value 0.931 | locus YOL078W, strain AVO1, stronger effect = lower value 0.994 | locus YOL136C, strain PFK27, stronger effect = lower value 0.887 | locus YOR061W, strain CKA2, stronger effect = lower value 0.881 | locus YOR119C, strain RIO1, stronger effect = lower value 0.979 | locus YOR231W, strain MKK1, stronger effect = lower value 0.927 | locus YOR329C, strain SCD5, stronger effect = lower value 0.997 | locus YPL031C, strain PHO85, stronger effect = lower value 0.917 | locus YPL153C, strain RAD53, stronger effect = lower value 0.905 | locus YPL204W, strain HRR25, stronger effect = lower value 0.922 | locus YPL209C, strain IPL1, stronger effect = lower value 0.998 | locus YPL256C, strain CLN2, stronger effect = lower value 0.975 | locus YPR025C, strain CCL1, stronger effect = lower value 0.992 | locus YPR106W, strain ISR1, stronger effect = lower value 0.979 | locus YPR111W, strain DBF20, stronger effect = lower value 0.977 | strain NNK1, stronger effect = lower value 0.97 | strain TSCII, stronger effect = lower value 0.995
